# Experimental data: PubChem BioAssay (NCATS)
# Several values for one entry are separate records, joined by “and”; a condition that tells them apart may be missing. Identical values can stand only once. Inconclusive results are not listed. Entries that show only a call come without a potency. More than one record can exist for a structure, and the calls need not agree. Activity calls are given as the source filed them. Unless noted, calls follow the shape of the dose curve; as a rule, active = well fitted curve in the direction sought with a large enough effect; inconclusive = small, poorly fitted or top-dose-only effect, or another doubt; inactive = no such curve, though single readings can be large; an effect the other way counts as inactive or inconclusive.
# Key:
# [1] = Primary qHTS for inhibitors of La Crosse Virus (LACV) - induced cell death in SH-SY5Y cells (AID 1508616);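 also: top concentration of the series differs between compounds; higher means more rescue of cells from virus-induced death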
# Outline: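 SH-SY5Y cells (6000/well) plated 24 h, then given compounds by pin transfer and LACV at 0.01 MOI for 6 days at 37C. Viability measured by ATPLite luminescence, normalized to infected DMSO and uninfected DMSO.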
# [2] = target: Calcium and integrin-binding protein 1 (Homo sapiens) (UniProt Q99828); assay: Validation qHTS for Identification of Calcium Integrin Binding protein 1 (CIB1) Competitor (AID 1508618)
# Calcium and integrin-binding protein 1 (Homo sapiens), sequence (Q99828 whole entry, looked up): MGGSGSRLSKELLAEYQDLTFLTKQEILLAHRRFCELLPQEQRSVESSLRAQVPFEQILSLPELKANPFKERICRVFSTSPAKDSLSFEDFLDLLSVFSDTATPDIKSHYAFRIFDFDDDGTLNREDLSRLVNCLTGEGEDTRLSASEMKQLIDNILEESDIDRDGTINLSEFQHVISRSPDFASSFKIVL
# Outline: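 Displacement of FITC-alphaIIb peptide (100 nM) from CIB1-GST (1 uM) is monitored by polarization in quantitative HTS format; buffer carries 5 mM CaCl2 and 125 mM NaCl at pH 7.4, incubations are at room temperature.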
# [3] = target: Calcium and integrin-binding protein 1 (Homo sapiens) (UniProt Q99828); assay: Primary qHTS for Identification of Calcium Integrin Binding Protein 1 (CIB1) Competitor (AID 1508620);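 also: GST tagged CIB1 binding a fluorescein labelled alphaIIb integrin peptide tracer; top concentration of the series differs between compounds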
# Outline: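 CIB1-GST (1 uM final) and compound incubated 15 min at room temperature before adding FITC-alphaIIb peptide tracer (100 nM final). Competition for binding read by fluorescence polarization (ex 480, em 540) after another 15 min at room temperature.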
# [4] = A High-Content qHTS Against Drug Library for the Identification of Small Molecules that Inhibit DYT1 Early Onset Primary Dystonia-Associated Cell Pathology (AID 1645839; calls by dose curve; also: series mostly up to about 46 µM)
# Outline: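 In this high-content image screen, delE TorsinA mislocalization in inducible Flp-In 293 cells is scored as %pathology, with cell count serving as the counterscreen. Compound exposure lasts 48 h under tetracycline induction in reduced-serum medium.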
# [5] = target: Papain (Carica papaya) (UniProt P00784); assay: Primary qHTS assay for inhibitors of the protease papain (AID 1645873);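 also: papain turnover of Z-FR-AMC read as the AMC fluorescence gain over 10 min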; also: potency is read from the fitted curve at half-maximal effect
# Papain (Carica papaya), sequence (P00784 whole entry, looked up): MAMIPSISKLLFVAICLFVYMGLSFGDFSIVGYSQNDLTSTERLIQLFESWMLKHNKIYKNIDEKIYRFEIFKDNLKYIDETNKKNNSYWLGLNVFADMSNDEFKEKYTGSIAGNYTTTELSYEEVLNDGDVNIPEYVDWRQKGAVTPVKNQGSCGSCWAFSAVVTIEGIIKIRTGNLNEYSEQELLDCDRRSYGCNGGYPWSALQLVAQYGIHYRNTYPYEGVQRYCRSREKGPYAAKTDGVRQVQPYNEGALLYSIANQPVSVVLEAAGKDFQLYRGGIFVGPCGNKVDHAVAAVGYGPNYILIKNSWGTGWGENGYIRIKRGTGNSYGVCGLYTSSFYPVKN
# [6] = target: Cytochrome P450 2D6 (Homo sapiens) (UniProt P10635); assay: Cytochrome P450 family 2 subfamily D member 6 (CYP2D6) small molecule antagonists: luciferase biochemical (cell-free) qHTS assay (AID 1645840; active = well fitted curve in the direction sought with a large enough effect in the repeat runs; an effect the other way counts as inactive or inconclusive; also: nearly all actives have a fitted effect of over 55% in size; also: potency is read from the fitted curve at half-maximal effect)
# Cytochrome P450 2D6 (Homo sapiens), sequence (P10635 whole entry, looked up): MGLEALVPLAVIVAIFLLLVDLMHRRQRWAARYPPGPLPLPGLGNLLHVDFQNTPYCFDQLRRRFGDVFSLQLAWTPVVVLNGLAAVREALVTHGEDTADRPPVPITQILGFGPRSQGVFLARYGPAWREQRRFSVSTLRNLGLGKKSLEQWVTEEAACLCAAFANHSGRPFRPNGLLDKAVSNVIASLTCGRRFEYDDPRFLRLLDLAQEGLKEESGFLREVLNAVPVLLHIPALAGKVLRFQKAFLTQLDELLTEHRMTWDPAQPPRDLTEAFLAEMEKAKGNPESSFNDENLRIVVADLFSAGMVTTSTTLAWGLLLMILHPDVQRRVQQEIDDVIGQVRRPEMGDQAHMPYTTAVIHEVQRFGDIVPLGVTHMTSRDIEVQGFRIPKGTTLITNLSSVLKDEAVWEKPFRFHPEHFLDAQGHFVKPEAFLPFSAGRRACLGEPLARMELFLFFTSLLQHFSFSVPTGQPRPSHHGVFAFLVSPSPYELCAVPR
# Outline: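 P450-Glo luminescent screen: recombinant CYP2D6 enzyme–proluciferin substrate mix preincubated with compound 10 min at room temperature, then NADPH regeneration added for 1 h at room temperature. Detection reagent added for 20 min; luciferin light read as relative luminescence units.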
# [7] = target: Cytochrome P450 2C9 (Homo sapiens) (UniProt P11712); assay: Cytochrome P450 family 2 subfamily C member 9 (CYP2C9) small molecule antagonists: luciferase biochemical (cell-free) qHTS assay (AID 1645842; active = well fitted curve in the direction sought with a large enough effect in the repeat runs; an effect the other way counts as inactive or inconclusive; also: nearly all actives have a fitted effect of over 55% in size; also: potency is read from the fitted curve at half-maximal effect)
# Cytochrome P450 2C9 (Homo sapiens), sequence (P11712 whole entry, looked up): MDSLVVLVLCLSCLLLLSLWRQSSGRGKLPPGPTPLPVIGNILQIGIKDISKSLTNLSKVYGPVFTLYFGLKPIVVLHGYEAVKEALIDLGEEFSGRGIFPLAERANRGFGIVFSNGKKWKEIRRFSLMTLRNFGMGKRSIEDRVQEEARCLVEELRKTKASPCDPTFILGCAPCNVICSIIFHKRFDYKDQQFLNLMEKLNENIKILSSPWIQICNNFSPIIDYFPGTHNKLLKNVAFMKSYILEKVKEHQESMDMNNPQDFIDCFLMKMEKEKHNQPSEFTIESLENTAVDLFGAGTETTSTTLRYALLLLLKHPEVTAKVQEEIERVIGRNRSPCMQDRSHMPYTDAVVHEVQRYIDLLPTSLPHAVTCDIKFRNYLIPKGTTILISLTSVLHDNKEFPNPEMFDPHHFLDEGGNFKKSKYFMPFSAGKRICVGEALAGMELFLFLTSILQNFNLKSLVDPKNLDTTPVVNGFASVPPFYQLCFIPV
# Outline: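 Luminescence, after 20 min with luciferin detection reagent, reflected CYP2C9 turnover during a 1 h NADPH-driven reaction at 37C. Enzyme-substrate mix contained 0.4% bovine serum albumin and was preincubated with compound 10 min at room temperature.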
# [8] = Primary qHTS for inhibitors of nuclear receptor binding SET domain protein 2 (NSD2) in an isogenic RCH-ACV NSD2 p.E1099K mutant (9B) (AID 1645876); also: nearly all actives have a fitted effect of over 70% in size; also: potency is read from the fitted curve at half-maximal effect
# [9] = Primary qHTS for inhibitors of nuclear receptor binding SET domain protein 2 (NSD2) in an RCH-ACV wild type WT cells (2C) (AID 1645877); also: nearly all actives have a fitted effect of over 70% in size; also: potency is read from the fitted curve at half-maximal effect
# [10] = Primary qHTS for small molecule stabilizers of the endoplasmic reticulum resident proteome: Secreted ER Calcium Modulated Protein (SERCaMP) assay (AID 1508630); also: potency is read from the fitted curve at half-maximal effect
# Outline: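 GLuc-SERCaMP-expressing SH-SY5Y cells, pretreated 16 h with compound, are challenged with thapsigargin to empty ER calcium stores; after 4 h, coelenterazine is added directly to the medium and luminescence is imaged.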
# [11] = Counterscreen qHTS for small molecule stabilizers of the endoplasmic reticulum resident proteome: GLuc-NoTag assay (AID 1508627);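 also: SH-SY5Y cells given compound then 100 nM thapsigargin to empty ER calcium; series mostly up to about 76 µM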
# Outline: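 Luminescence of Gaussia luciferase secreted into the medium (coelenterazine, 0.07x final, unlysed cells) was the read-out. Human SH-SY5Y neuroblastoma cells constitutively secreting untagged GLuc received compound for 19 h, then 100 nM thapsigargin for 4 h.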
# [12] = target: Cytochrome P450 3A4 (Homo sapiens) (UniProt P08684); assay: Cytochrome P450 family 3 subfamily A member 4 (CYP3A4) small molecule antagonists: luciferase qHTS assay (AID 1645841; active = well fitted curve in the direction sought with a large enough effect in the repeat runs; an effect the other way counts as inactive or inconclusive; also: nearly all actives have a fitted effect of over 45% in size)
# Cytochrome P450 3A4 (Homo sapiens), sequence (P08684 whole entry, looked up): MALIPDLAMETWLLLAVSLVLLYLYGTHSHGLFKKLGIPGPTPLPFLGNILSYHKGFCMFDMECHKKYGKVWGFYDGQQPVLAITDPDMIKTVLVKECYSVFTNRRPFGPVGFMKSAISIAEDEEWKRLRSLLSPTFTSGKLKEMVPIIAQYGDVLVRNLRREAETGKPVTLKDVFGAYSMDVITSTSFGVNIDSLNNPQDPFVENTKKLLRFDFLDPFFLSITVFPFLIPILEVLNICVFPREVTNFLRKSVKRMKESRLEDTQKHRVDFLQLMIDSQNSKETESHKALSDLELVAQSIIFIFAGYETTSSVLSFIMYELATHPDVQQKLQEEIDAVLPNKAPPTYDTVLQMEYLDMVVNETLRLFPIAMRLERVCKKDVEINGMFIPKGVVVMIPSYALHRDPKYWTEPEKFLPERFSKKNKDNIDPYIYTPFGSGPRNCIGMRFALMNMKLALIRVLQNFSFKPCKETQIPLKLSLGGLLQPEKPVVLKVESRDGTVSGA
# Outline: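 Luminescent CYP3A4 activity readout: compounds plus enzyme-substrate mix 10 min at room temperature, reaction started with NADPH regenerating system for 1 h, stopped with detection reagent, read after 20 min. Ketoconazole served as control.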
# [13] = target: Rap guanine nucleotide exchange factor 3 (Homo sapiens) (UniProt O95398); assay: Confirmatory qHTS for antagonist of cAMP-regulated guanine nucleotide exchange factor 3 (EPAC1) (AID 1645880); also: potency is read from the fitted curve at half-maximal effect; nearly all actives have a fitted effect of over 55% in size
# Rap guanine nucleotide exchange factor 3 (Homo sapiens), sequence (O95398 whole entry, looked up): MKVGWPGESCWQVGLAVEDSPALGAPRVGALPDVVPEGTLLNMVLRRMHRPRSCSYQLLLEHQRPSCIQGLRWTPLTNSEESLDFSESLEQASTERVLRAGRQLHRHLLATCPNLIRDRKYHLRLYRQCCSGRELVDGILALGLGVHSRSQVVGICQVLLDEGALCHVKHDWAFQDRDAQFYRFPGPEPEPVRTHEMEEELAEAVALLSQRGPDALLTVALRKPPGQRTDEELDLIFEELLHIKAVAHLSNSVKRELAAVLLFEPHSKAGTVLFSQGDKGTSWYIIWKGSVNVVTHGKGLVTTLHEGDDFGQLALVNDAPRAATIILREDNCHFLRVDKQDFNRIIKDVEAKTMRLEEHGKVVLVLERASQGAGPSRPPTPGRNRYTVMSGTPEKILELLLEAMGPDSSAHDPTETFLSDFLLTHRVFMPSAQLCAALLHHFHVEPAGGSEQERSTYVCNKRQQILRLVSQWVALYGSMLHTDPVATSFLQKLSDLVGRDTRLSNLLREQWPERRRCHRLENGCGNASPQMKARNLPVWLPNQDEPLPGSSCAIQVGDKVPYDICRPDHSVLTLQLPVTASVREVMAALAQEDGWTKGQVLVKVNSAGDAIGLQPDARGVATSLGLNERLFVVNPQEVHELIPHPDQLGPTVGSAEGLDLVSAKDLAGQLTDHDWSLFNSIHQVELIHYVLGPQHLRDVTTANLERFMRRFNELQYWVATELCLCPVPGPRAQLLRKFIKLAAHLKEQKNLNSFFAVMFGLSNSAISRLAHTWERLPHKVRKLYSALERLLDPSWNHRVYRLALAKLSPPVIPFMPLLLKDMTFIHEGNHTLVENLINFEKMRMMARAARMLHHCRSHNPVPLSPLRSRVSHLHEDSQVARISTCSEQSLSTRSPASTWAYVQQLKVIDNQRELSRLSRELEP
# Outline: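 Nucleotide exchange uses 100 nM EPAC1, 250 nM RAP1B-BODIPY-GDP and 50 uM GDP, with compounds in a concentration-titration series. After 5 min at room temperature, fluorescence (480 nm ex/540 nm em) is read every 5 min for 30 min. Data are normalized to control ATA and DMSO.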
# [14] = target: Rap guanine nucleotide exchange factor 3 (Homo sapiens) (UniProt O95398); assay: Confirmatory qHTS for agonist of cAMP-regulated guanine nucleotide exchange factor 3 (EPAC1) (AID 1645881);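 also: EPAC1 catalysed release of BODIPY-GDP from Rap1B seen as fluorescence loss; nearly all actives have a fitted effect of over 75% in size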
# [15] = target: Rap guanine nucleotide exchange factor 4 (Homo sapiens) (UniProt Q8WZA2); assay: Confirmatory qHTS for agonist of cAMP-regulated guanine nucleotide exchange factor 4 (EPAC2) (AID 1645884);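 also: nucleotide exchange releases bodipy-GDP from Rap1 and this lowers its fluorescence; nearly all actives have a fitted effect of over 65% in size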
# Rap guanine nucleotide exchange factor 4 (Homo sapiens), sequence (Q8WZA2 whole entry, looked up): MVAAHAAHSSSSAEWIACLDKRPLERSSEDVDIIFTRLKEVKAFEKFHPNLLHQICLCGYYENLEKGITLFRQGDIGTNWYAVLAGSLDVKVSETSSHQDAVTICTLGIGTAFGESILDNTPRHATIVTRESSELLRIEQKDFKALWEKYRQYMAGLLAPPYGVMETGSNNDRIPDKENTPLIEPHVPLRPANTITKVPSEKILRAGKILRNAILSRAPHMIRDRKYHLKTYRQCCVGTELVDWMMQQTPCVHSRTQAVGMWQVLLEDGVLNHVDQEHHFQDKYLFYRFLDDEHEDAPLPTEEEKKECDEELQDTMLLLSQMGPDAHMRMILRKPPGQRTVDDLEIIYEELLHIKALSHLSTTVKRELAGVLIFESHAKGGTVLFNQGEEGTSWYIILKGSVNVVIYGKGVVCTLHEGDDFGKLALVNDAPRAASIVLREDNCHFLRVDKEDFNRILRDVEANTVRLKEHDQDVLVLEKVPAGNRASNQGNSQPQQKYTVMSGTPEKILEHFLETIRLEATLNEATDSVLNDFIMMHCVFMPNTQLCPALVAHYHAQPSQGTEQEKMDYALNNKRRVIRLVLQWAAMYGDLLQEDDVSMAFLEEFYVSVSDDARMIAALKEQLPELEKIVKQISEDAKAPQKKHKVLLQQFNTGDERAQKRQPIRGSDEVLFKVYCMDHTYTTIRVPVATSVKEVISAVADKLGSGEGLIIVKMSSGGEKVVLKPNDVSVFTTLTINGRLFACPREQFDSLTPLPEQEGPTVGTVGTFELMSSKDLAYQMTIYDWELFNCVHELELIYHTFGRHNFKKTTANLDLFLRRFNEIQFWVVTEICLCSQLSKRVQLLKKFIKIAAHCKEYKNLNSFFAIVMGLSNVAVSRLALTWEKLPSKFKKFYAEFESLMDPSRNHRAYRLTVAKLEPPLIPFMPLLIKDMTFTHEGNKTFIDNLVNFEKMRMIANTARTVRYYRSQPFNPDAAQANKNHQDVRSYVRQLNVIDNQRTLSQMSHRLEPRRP
# [16] = target: Rap guanine nucleotide exchange factor 4 (Homo sapiens) (UniProt Q8WZA2); assay: Confirmatory qHTS for antagonist of cAMP-regulated guanine nucleotide exchange factor 4 (EPAC2) (AID 1645885); also: nearly all actives have a fitted effect of over 25% in size; also: potency is read from the fitted curve at half-maximal effect
# [17] = Cell Viability qHTS for small molecule stabilizers of the endoplasmic reticulum resident proteome (AID 1508629); conditions: cell viability counter-screen, 100 nM thapsigargin for final 4 h;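 also: human SH-SY5Y neuroblastoma cells carrying the GLuc-SERCaMP reporter; compound exposure about 46 h in total before the viability read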
# [18] = target: N-terminal Xaa-Pro-Lys N-methyltransferase 1 (Homo sapiens) (UniProt Q9BV86); assay: Confirmatory qHTS for Inhibitors of N-terminal methyltransferase 1 (NTMT1): MTaseGlo Assay (AID 1645874);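 also: luminescence from SAH made as NTMT1 methylates SPKRIA peptide using SAM; series mostly up to about 100 µM; nearly all actives have a fitted effect of over 65% in size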
# N-terminal Xaa-Pro-Lys N-methyltransferase 1 (Homo sapiens), sequence (Q9BV86 whole entry, looked up): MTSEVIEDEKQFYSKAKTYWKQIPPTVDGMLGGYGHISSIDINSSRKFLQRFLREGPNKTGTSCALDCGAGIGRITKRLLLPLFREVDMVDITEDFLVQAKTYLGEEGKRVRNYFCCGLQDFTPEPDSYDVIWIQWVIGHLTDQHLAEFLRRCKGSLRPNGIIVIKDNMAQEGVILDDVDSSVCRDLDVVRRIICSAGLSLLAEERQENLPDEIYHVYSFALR
# Outline: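 Preincubation of NTMT1 (125 nM) plus SAM (100 uM) with test compounds lasted 15 min; methylation of 1 uM SPKRIA then proceeded 30 min in the dark at room temperature. Luciferase signal reported SAH produced.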
smiles,measurement,setting,value
O=C(O)COCCN1CCN(C(c2ccccc2)c2ccc(Cl)cc2)CC1 (configuration not stated),outcome,[1],inactive
same,Potency,[2],inactive
same,outcome,[3],inactive
same,Potency,[4],inactive
same,Potency,[5],inactive
CCn1cc(C(=O)O)c(=O)c2cc(F)c(N3CCNC(C)C3)c(F)c21 (configuration not stated),outcome,[1],inactive
same,Potency,[2],inactive
same,outcome,[3],inactive
same,Potency,[4],inactive
same,Potency,[6],inactive
same,Potency,[7],inactive
same,Potency,[5],15.8 µM (active)
same,Potency,[8],inactive
same,Potency,[9],inactive
O=C(O)CCc1ccc(NCc2cccc(Oc3ccccc3)c2)cc1,Potency,[2],inactive
same,outcome,[3],inactive
same,Potency,[10],inactive
same,Potency,[5],inactive
same,Potency,[8],inactive
same,Potency,[9],inactive
CC(C)C[C@H](NC(=O)[C@@H](O)[C@H](N)Cc1ccccc1)C(=O)O,outcome,[1],inactive
same,Potency,[2],inactive
same,outcome,[3],inactive
same,Potency,[10],inactive
same,Potency,[5],inactive
same,Potency,[8],inactive
same,Potency,[9],inactive
Cc1c(C)c2c(c(C)c1O)CCC(C)(COc1ccc(CC3SC(=O)NC3=O)cc1)O2 (configuration not stated),outcome,[1],inactive
same,outcome,[3],inactive
same,Potency,[10],inactive
same,Potency,[7],6.92 µM (active)
Cc1ccc(N(CC2=NCCN2)c2cccc(O)c2)cc1,outcome,[1],inactive
same,Potency,[11],inactive
same,Potency,[10],inactive
same,Potency,[4],inactive
same,Potency,[6],0.309 µM (active)
same,Potency,[7],inactive
same,Potency,[5],inactive
same,Potency,[8],inactive
CCc1ccc(CCOc2ccc(CC3SC(=O)NC3=O)cc2)nc1 (configuration not stated),outcome,[1],inactive
same,outcome,[3],inactive
same,Potency,[10],inactive
same,Potency,[4],inactive
same,Potency,[6],inactive
same,Potency,[8],inactive
same,Potency,[9],inactive
N=c1nc(N2CCCCC2)cc(N)n1O,outcome,[1],inactive
same,Potency,[10],inactive
same,Potency,[6],7.76 µM (active)
same,Potency,[12],inactive
same,Potency,[7],inactive
same,Potency,[5],inactive
same,Potency,[8],inactive
same,Potency,[9],inactive
CS(=O)(=O)c1cccc(CNc2nc(Nc3ccc4c(c3)CCC(=O)N4)ncc2C(F)(F)F)c1,Potency,[2],inactive
same,outcome,[3],inactive
same,Potency,[6],inactive
same,Potency,[7],0.169 µM (active)
same,Potency,[5],inactive
same,Potency,[8],3320 nM (active)
same,Potency,[9],3.32 µM (active)
CC(C)(C)NCC(O)c1ccc(O)c(CO)c1 (configuration not stated),outcome,[1],inactive
same,Potency,[2],inactive
same,outcome,[3],inactive
same,Potency,[4],inactive
same,Potency,[6],inactive
same,Potency,[7],inactive
same,Potency,[5],inactive
same,Potency,[8],inactive
same,Potency,[9],inactive
NC(=O)c1cnccn1,outcome,[1],inactive
same,Potency,[2],inactive
same,outcome,[3],inactive
same,Potency,[4],inactive
same,Potency,[6],inactive
same,Potency,[7],inactive
same,Potency,[5],inactive
same,Potency,[8],inactive
same,Potency,[9],inactive
O=C(Nc1nc2ccccc2n1CCN1CCOCC1)c1cccc([N+](=O)[O-])c1,outcome,[1],inactive
same,Potency,[2],inactive
same,outcome,[3],inactive
same,Potency,[5],inactive
same,Potency,[8],inactive
same,Potency,[9],inactive
Fc1ccc(Cl)cc1-c1nc(Nc2ccncc2)c2nccnc2n1,outcome,[3],inactive
CNC[C@H](O)c1cccc(O)c1,outcome,[1],inactive
same,outcome,[3],inactive
same,Potency,[10],inactive
same,Potency,[4],inactive
same,Potency,[6],inactive
same,Potency,[7],inactive
same,Potency,[5],inactive
same,Potency,[8],inactive
same,Potency,[9],inactive
CC(C)(Sc1ccc(CCN(CCCCC2CCCCC2)C(=O)NC2CCCCC2)cc1)C(=O)O,outcome,[1],inactive
same,outcome,[3],inactive
same,Potency,[11],inactive
same,Potency,[10],inactive
same,Potency,[8],inactive
same,Potency,[13],28 µM (active) and 42.6 µM (active)
same,outcome,[14],inactive
same,outcome,[15],inactive
same,Potency,[16],44.1 µM (active) and inactive and 39.3 µM (active)
Cc1cnc(NC(=O)C2=C(O)c3ccccc3S(=O)(=O)N2C)s1,outcome,[1],inactive
same,Potency,[10],inactive
same,Potency,[4],inactive
same,Potency,[6],inactive
same,Potency,[7],11 µM (active) and inactive
same,Potency,[8],inactive
same,Potency,[9],inactive
CC(=O)NC(C)c1ccc(Oc2ccc(OC(C)C)cc2)cc1 (configuration not stated),outcome,[3],inactive
same,Potency,[10],inactive
Cc1cccc(-c2[nH]c(C(C)(C)C)nc2-c2ccc3nccnc3c2)n1,outcome,[1],inactive
same,Potency,[2],inactive
same,outcome,[3],inactive
same,Potency,[10],inactive
same,Potency,[5],inactive
same,Potency,[8],13.2 µM (active) and 5.8 µM (active)
same,Potency,[9],11.8 µM (active) and 6.51 µM (active)
COc1ccc(-c2ccc3c(N4CCOCC4)nc(N4C[C@@H](C)O[C@@H](C)C4)nc3n2)cc1CO,outcome,[3],inactive
same,max response,[17],-27.3% (inactive)
same,Potency,[10],14.9 µM (active)
same,Potency,[8],662 nM (active)
C[C@]12CCC(=O)C=C1CC[C@@H]1[C@@H]2[C@@H](O)C[C@@]2(C)[C@H]1CC[C@]2(O)C(=O)CO,outcome,[1],inactive
same,Potency,[10],inactive
same,Potency,[4],inactive
same,Potency,[6],inactive
same,Potency,[7],inactive
same,Potency,[5],inactive
same,Potency,[8],inactive
same,Potency,[9],1.68 µM (active) and 296 nM (active)
Cn1cnc2c(F)c(Nc3ccc(Br)cc3Cl)c(C(=O)NOCCO)cc21,outcome,[1],inactive
same,outcome,[3],inactive
same,Potency,[10],inactive
same,Potency,[4],inactive
same,Potency,[6],inactive
same,Potency,[7],8.71 µM (active)
same,Potency,[8],inactive
same,Potency,[9],inactive
NS(=O)(=O)c1cc2c(cc1Cl)NC=NS2(=O)=O,outcome,[1],inactive
same,Potency,[2],inactive
same,outcome,[3],inactive
same,Potency,[10],inactive
same,Potency,[5],inactive
same,Potency,[8],inactive
same,Potency,[9],inactive
Clc1ccc(Nc2nnc(Cc3ccncc3)c3ccccc23)cc1,outcome,[1],inactive
same,outcome,[3],inactive
same,Potency,[10],inactive
same,Potency,[6],0.0174 µM (active)
same,Potency,[7],0.049 µM (active)
same,Potency,[18],inactive
same,Potency,[8],15 µM (active) and 9.34 µM (active)
same,Potency,[9],13.3 µM (active) and 8.33 µM (active)
O=c1ncn2nc(Sc3ccc(F)cc3F)ccc2c1-c1c(Cl)cccc1Cl,outcome,[3],inactive
CCC(C)n1ncn(-c2ccc(N3CCN(c4ccc(OC[C@H]5CO[C@](Cn6cncn6)(c6ccc(Cl)cc6Cl)O5)cc4)CC3)cc2)c1=O (some centres not stated),outcome,[1],inactive
same,outcome,[3],inactive
same,Potency,[10],inactive
same,Potency,[6],inactive
same,Potency,[7],11 µM (active)
same,Potency,[8],502 nM (active)
